These results are taken from PubChem BioAssay (EPA / NIEHS).

Records with an inconclusive call do not appear. Calls of active or inactive are those of the source. The calls were made as follows, unless noted: active = hit-call score of the fitted dose curve at least 0.9, where 1 is the maximum; inactive = score below 0.9.

The nature of the first test: CCTE_Mundy_HCI_hNP1_Casp3_7: CCTE's Caspase-Glo 3/7 Assay in human neuroprogenitor cells for Apoptosis, Mundy Lab (AID 2284240). The essentials: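 Apoptosis is scored by activated caspase-3/7 luminescence in WA09-derived neural progenitor cells, measured 26.5 h after chemical dosing. Values represent gain of signal relative to DMSO vehicle.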
For the compound `CC(C)O`, the call was inactive.
For `F`, the result was inactive.
As to `CC(=O)N[C@@H](CC(=O)O)C(=O)O`, the compound was classed as inactive.
Turning to `CCCCCC=C(C)C(CC)CCO` (stereo unspecified), the outcome was inactive.
What is called AC50 is the concentration giving half of the maximal activity seen. Consider `BrC1CC(Br)CC(Br)CC(Br)CC(Br)CC(Br)C1` (stereo unspecified), for which the AC50 is 4.22 µM (active).
In the case of `O=C(CC(=O)C(F)(F)F)C(F)(F)F`, the call was inactive.
Still for that read-out and setting: the result for `C[C@@H]1CC[C@@H](C(C)(C)O)[C@H](O)C1` reads “inactive”; that for `CC(C)c1nn(C(=O)NC(C)(C)C)c(=O)n1N`, “inactive”.
On the same count and under the same terms, next, `CCc1ccccc1`: “inactive”; `CCCCCC(C)(CC)C(=O)NC` (stereo unspecified): “inactive”; `Cc1[nH]n(C)c(=O)c1C(=O)c1ccc(C(F)(F)F)cc1S(C)(=O)=O`: “inactive”.
Turning to `CC(CNC(=S)[S-])NC(=S)[S-].[Zn+2]` (stereo unspecified), the AC50 is 11.1 µM (active).
Consider `C[C@@H]1CCO[C@H]2Cn3cc(C(=O)NCc4ccc(F)cc4F)c(=O)c(O)c3C(=O)N12`, for which the AC50 was 10.1 µM (active).

A short description of another test: CCTE_Mundy_HCI_hNP1_CellTiter: CCTE's Cell Titer-Glo 2 Assay in human neuroprogenitor cells for Viability, Mundy Lab (AID 2284241; active = hit-call score of the fitted dose curve at least 0.9, where 1 is the maximum;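 as to AC50: a hit is a drop in ATP luminescence versus DMSO meaning reduced viability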). A digest of the protocol:
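Human neural progenitor cells (hNP1, WA09-derived) were plated on poly-L-ornithine/laminin and grown 40 to 44 hours at 37 °C, 5% CO2 before chemical addition. Twenty-four hours later, ATP was measured by CellTiter-Glo luminescence; loss of signal versus DMSO indicates reduced viability.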
Background: ATP-based viability assays read luminescence as a measure of living cells.
For `CC(C)O`, the call was inactive.
On the same count and under the same terms, the result for `F` reads “inactive”; that for `CC(=O)N[C@@H](CC(=O)O)C(=O)O`, “inactive”.
The same measure, in the same setting: next, `CCCCCC=C(C)C(CC)CCO` (stereo unspecified): “inactive”.
As for `BrC1CC(Br)CC(Br)CC(Br)CC(Br)CC(Br)C1` (stereo unspecified), the concentration at half-maximal activity (AC50) is 8.39 µM (active).
As for `O=C(CC(=O)C(F)(F)F)C(F)(F)F`, the compound was classed as inactive.
On the same count and under the same terms, next, `C[C@@H]1CC[C@@H](C(C)(C)O)[C@H](O)C1`: “inactive”.
For `CC(C)c1nn(C(=O)NC(C)(C)C)c(=O)n1N`, the compound was called inactive.
For `CCCCCC(C)(CC)C(=O)NC` (stereo unspecified), the result was inactive.
Still for that read-out and setting: the result for `Cc1[nH]n(C)c(=O)c1C(=O)c1ccc(C(F)(F)F)cc1S(C)(=O)=O` reads “inactive”; that for `CC(CNC(=S)[S-])NC(=S)[S-].[Zn+2]` (stereo unspecified), “inactive”.
Regarding `C[C@@H]1CCO[C@H]2Cn3cc(C(=O)NCc4ccc(F)cc4F)c(=O)c(O)c3C(=O)N12`, the AC50 is 14.9 µM (active).

The nature of the next test: CCTE_Mundy_HCI_Cortical_Synap_Neur_Matur_NeuronCount: CCTE's Synaptogenesis and Neurite Maturation Assay in rat cortical cells for Neuron Count, Mundy Lab (AID 2284242; active = hit-call score of the fitted dose curve at least 0.9, where 1 is the maximum;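 as to AC50: hits reduce neuron count versus DMSO baseline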). The essentials:
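Neuron number was scored by automated high-content imaging of Hoechst- and MAP2-labelled rat primary cortical cells. Glial growth was arrested with AraC at DIV 5, compounds were applied from DIV 7, and cultures ended at DIV 12.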
As for `CC(C)O`, the call was inactive.
The same measure, in the same setting: next, `F`: “inactive”; `CC(=O)N[C@@H](CC(=O)O)C(=O)O`: “inactive”; `CCCCCC=C(C)C(CC)CCO` (stereo unspecified): “inactive”.
Turning to `BrC1CC(Br)CC(Br)CC(Br)CC(Br)CC(Br)C1` (stereo unspecified), the AC50 is 3.43 µM (active).
Same read-out and setting: next, `[O]=[V]([OH])([OH])[OH]`: 19.6 µM (active).
`CCc1ccccc1`: the call was inactive.
On the same count and under the same terms, next, `CN(C)CCCn1cc(C2=C(c3c[nH]c4ccccc34)C(=O)NC2=O)c2ccccc21`: “inactive”; `Cc1[nH]n(C)c(=O)c1C(=O)c1ccc(C(F)(F)F)cc1S(C)(=O)=O`: “inactive”.
As to `CC(CNC(=S)[S-])NC(=S)[S-].[Zn+2]` (stereo unspecified), the AC50 is 82.3 µM (active).
As for `C[C@@H]1CCO[C@H]2Cn3cc(C(=O)NCc4ccc(F)cc4F)c(=O)c(O)c3C(=O)N12`, the compound was classed as inactive.

Another test is described as follows: IUF_NPC2c_oligodendrocyte_migration_120hr: Leibniz Research Institute for Environmental Medicine (IUF) 120-hour Neural Progenitor Cell Migration Assay for Oligodendrocyte Migration (NPC2c) (AID 2284297).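 Also: O4-positive oligodendrocyte migration distance divided by radial glia migration distance.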 The essentials: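 Human fetal neural progenitor spheres (0.3 mm) are plated on poly-D-lysine/laminin in N2 differentiation medium and exposed for 120 h, with half-medium renewal at day 3. Oligodendrocyte (O4+) migration distance comes from ICC imaging, normalised to radial glia migration.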
As for `CC(=O)OC/N=[N+](\C)[O-]`, the compound was called inactive.
For `CCCCOCCOP(=O)(O)OCCOCCCC`, the compound was called inactive.
As to `CC(C)O`, the result was inactive.
The same measure, in the same setting: next, `F`: “inactive”.
The same measure, in the same setting: next, `CC(=O)N[C@@H](CC(=O)O)C(=O)O`: “inactive”.
Regarding `CCCCCC=C(C)C(CC)CCO` (stereo unspecified), the outcome was inactive.
With `BrC1CC(Br)CC(Br)CC(Br)CC(Br)CC(Br)C1` (stereo unspecified), the AC50 was 1.24 µM (active).
For `C[C@@H]1CC[C@@H](C(C)(C)O)[C@H](O)C1`, the call was inactive.
On the same count and under the same terms, next, `CC(C)c1nn(C(=O)NC(C)(C)C)c(=O)n1N`: “inactive”; `CCc1ccccc1`: “inactive”.
In the case of `CN(C)CCCn1cc(C2=C(c3c[nH]c4ccccc34)C(=O)NC2=O)c2ccccc21`, the AC50 is 18.6 µM (active).
As for `CCCCCC(C)(CC)C(=O)NC` (stereo unspecified), the result was inactive.
Same read-out and setting: next, `Cc1[nH]n(C)c(=O)c1C(=O)c1ccc(C(F)(F)F)cc1S(C)(=O)=O`: “inactive”.
On to `CC(CNC(=S)[S-])NC(=S)[S-].[Zn+2]` (stereo unspecified), for which the result was inactive.
Consider `C[C@@H]1CCO[C@H]2Cn3cc(C(=O)NCc4ccc(F)cc4F)c(=O)c(O)c3C(=O)N12`, for which the result was inactive.

The nature of another test: IUF_NPC2a_radial_glia_migration_120hr: Leibniz Research Institute for Environmental Medicine (IUF) 120-hour Neural Progenitor Cell Migration Assay for Radial Glia Migration (NPC2a) (AID 2284298). The essentials:
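Human fetal-cortex neural progenitor spheres (0.3 mm) plated on poly-D-lysine/laminin in N2 differentiation medium, exposed 120 h at 37C with half-medium renewal at day 3. Radial glia migration distance (um) measured from Hoechst-stained nuclei images; DMSO baseline.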
Regarding `CC(=O)OC/N=[N+](\C)[O-]`, the result was inactive.
On the same count and under the same terms, next, `CCCCOCCOP(=O)(O)OCCOCCCC`: “inactive”; `CC(C)O`: “inactive”; `F`: “inactive”.
Same read-out and setting: next, `CC(=O)N[C@@H](CC(=O)O)C(=O)O`: “inactive”.
Take `CCCCCC=C(C)C(CC)CCO` (stereo unspecified): the compound was called inactive.
Turning to `BrC1CC(Br)CC(Br)CC(Br)CC(Br)CC(Br)C1` (stereo unspecified), the result was inactive.
On the same count and under the same terms, the result for `C[C@@H]1CC[C@@H](C(C)(C)O)[C@H](O)C1` reads “inactive”; that for `CC(C)c1nn(C(=O)NC(C)(C)C)c(=O)n1N`, “inactive”.
The same measure, in the same setting: next, `CCc1ccccc1`: “inactive”.
Consider `CN(C)CCCn1cc(C2=C(c3c[nH]c4ccccc34)C(=O)NC2=O)c2ccccc21`, for which the AC50 is 5.37 µM (active).
`CCCCCC(C)(CC)C(=O)NC` (stereo unspecified): the compound was classed as inactive.
In the case of `Cc1[nH]n(C)c(=O)c1C(=O)c1ccc(C(F)(F)F)cc1S(C)(=O)=O`, the compound was called inactive.
Consider `CC(CNC(=S)[S-])NC(=S)[S-].[Zn+2]` (stereo unspecified), for which the AC50 was 12.5 µM (active).
As for `C[C@@H]1CCO[C@H]2Cn3cc(C(=O)NCc4ccc(F)cc4F)c(=O)c(O)c3C(=O)N12`, the compound was classed as inactive.

A further test can be described thus: IUF_NPC2a_radial_glia_migration_72hr: Leibniz Research Institute for Environmental Medicine (IUF) 72-hour Neural Progenitor Cell Migration Assay for Radial Glia Migration (NPC2a) (AID 2284299). A digest of the protocol:
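Primary hNPC spheres, fetal brain GW 16-19, on PDL/laminin; DMEM/F12 3:1 + 1% N2. Compound dosed day 0, 7 conc. + SC, half-medium refresh day 3. 72 h brightfield, migration distance core-to-front (um), 4 directions averaged.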
Turning to `CC(=O)OC/N=[N+](\C)[O-]`, the outcome was inactive.
Consider `CCCCOCCOP(=O)(O)OCCOCCCC`, for which the compound was called inactive.
As to `CC(C)O`, the compound was classed as inactive.
Same read-out and setting: next, `F`: “inactive”.
On the same count and under the same terms, the result for `CC(=O)N[C@@H](CC(=O)O)C(=O)O` reads “inactive”; that for `CCCCCC=C(C)C(CC)CCO` (stereo unspecified), “inactive”.
On the same count and under the same terms, the result for `BrC1CC(Br)CC(Br)CC(Br)CC(Br)CC(Br)C1` (stereo unspecified) reads “inactive”; that for `C[C@@H]1CC[C@@H](C(C)(C)O)[C@H](O)C1`, “inactive”; that for `CC(C)c1nn(C(=O)NC(C)(C)C)c(=O)n1N`, “inactive”.
On to `CCc1ccccc1`, for which the compound was classed as inactive.
For the compound `CN(C)CCCn1cc(C2=C(c3c[nH]c4ccccc34)C(=O)NC2=O)c2ccccc21`, the AC50 was 11.3 µM (active).
Take `CCCCCC(C)(CC)C(=O)NC` (stereo unspecified): the AC50 is 1.02 µM (active).
In the case of `Cc1[nH]n(C)c(=O)c1C(=O)c1ccc(C(F)(F)F)cc1S(C)(=O)=O`, the compound was called inactive.
Still for that read-out and setting: the result for `CC(CNC(=S)[S-])NC(=S)[S-].[Zn+2]` (stereo unspecified) reads “inactive”.
The same measure, in the same setting: next, `C[C@@H]1CCO[C@H]2Cn3cc(C(=O)NCc4ccc(F)cc4F)c(=O)c(O)c3C(=O)N12`: “inactive”.
